Experimental data taken from PubChem BioAssay AID1159580 (chemical genetic matrix, 2015).
Among all 5,500 compounds or so, about 2,000 (36%) were called active. Not shown: some 18% with an inconclusive outcome. Rule as the data show it: active = normalized growth mostly below about 0.91 (no sharp cut-off); inconclusive = no clear call, values can overlap the other calls; inactive = mostly above about 0.92. The list shows a part of the results.

Assay: chemical genetic growth profiling, strain panel (AID 1159580);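 also: tested at 20 µM; growth read once vehicle control cultures reached saturation at 30 °C; 1 = growth at the plate median or of vehicle wells; lower values mean less growth of the strain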
Settings: growth OD

Measured: normalized growth

COC1=CC(=O)C[C@@H](C)[C@]12Oc1c(Cl)c(OC)cc(OC)c1C2=O
inactive: S. cerevisiae deletion strains, locus YJR075W, strain HOC1, stronger effect = lower value 1.03 | S. cerevisiae deletion strains, locus YKL009W, strain mrt4, stronger effect = lower value 1 | S. cerevisiae deletion strains, locus YKL068W, stronger effect = lower value 0.986 | S. cerevisiae deletion strains, locus YKL085W, strain MDH1 (second series), stronger effect = lower value 0.989 | S. cerevisiae deletion strains, locus YKL085W, strain MDH1, stronger effect = lower value 0.989 | S. cerevisiae deletion strains, locus YKL160W, strain elf1, stronger effect = lower value 1.02 | S. cerevisiae deletion strains, locus YKL190W, strain CNB1, stronger effect = lower value 1 | S. cerevisiae deletion strains, locus YKR001C, strain vps1, stronger effect = lower value 0.995 | S. cerevisiae deletion strains, locus YKR026C, strain gcn3, stronger effect = lower value 0.979 | S. cerevisiae deletion strains, locus YKR091W, strain srl3, stronger effect = lower value 0.989 | S. cerevisiae deletion strains, locus YLL001W, strain dnm1, stronger effect = lower value 0.984 | S. cerevisiae deletion strains, locus YLL026W, stronger effect = lower value 0.984 | S. cerevisiae deletion strains, locus YLL041C, strain sdh2, stronger effect = lower value 0.996 | S. cerevisiae deletion strains, locus YLR027C, strain aat2, stronger effect = lower value 0.993 | S. cerevisiae deletion strains, locus YLR039C, strain RIC1, stronger effect = lower value 0.983 | S. cerevisiae deletion strains, locus YLR058C, strain SHM2, stronger effect = lower value 0.996 | S. cerevisiae deletion strains, locus YLR102C, strain apc9, stronger effect = lower value 1 | S. cerevisiae deletion strains, locus YLR113W, strain HOG1, stronger effect = lower value 1 | S. cerevisiae deletion strains, locus YLR221C, strain rsa3, stronger effect = lower value 0.956 | S. cerevisiae deletion strains, locus YLR258W, strain gsy2, stronger effect = lower value 0.982 | S. cerevisiae deletion strains, locus YLR262C, strain YPT6 (second series), stronger effect = lower value 0.967 | S. cerevisiae deletion strains, locus YLR262C, strain YPT6, stronger effect = lower value 0.936 | S. cerevisiae deletion strains, locus YLR268W, strain sec22, stronger effect = lower value 0.994 | S. cerevisiae deletion strains, locus YLR320W, strain mms22, stronger effect = lower value 0.982 | S. cerevisiae deletion strains, locus YLR330W, strain CHS5, stronger effect = lower value 0.994 | S. cerevisiae deletion strains, locus YLR342W, strain FKS1 (second series), stronger effect = lower value 0.979 | S. cerevisiae deletion strains, locus YLR342W, strain FKS1, stronger effect = lower value 0.972 | S. cerevisiae deletion strains, locus YLR357W, strain rsc2, stronger effect = lower value 1.01 | S. cerevisiae deletion strains, locus YLR370C, strain arc18, stronger effect = lower value 0.943 | S. cerevisiae deletion strains, locus YLR371W, strain rom2, stronger effect = lower value 0.987 | S. cerevisiae deletion strains, locus YLR384C, strain iki3, stronger effect = lower value 0.993 | S. cerevisiae deletion strains, locus YLR418C, strain cdc73, stronger effect = lower value 0.987 | S. cerevisiae deletion strains, locus YML016C, strain PPZ1, stronger effect = lower value 0.991 | S. cerevisiae deletion strains, locus YML032C, strain rad52, stronger effect = lower value 0.986 | S. cerevisiae deletion strains, locus YML120C, strain ndi1, stronger effect = lower value 0.951 | S. cerevisiae deletion strains, locus YML124C, strain tub3, stronger effect = lower value 0.99 | S. cerevisiae deletion strains, locus YMR058W, strain fet3, stronger effect = lower value 0.999 | S. cerevisiae deletion strains, locus YMR078C, strain ctf18, stronger effect = lower value 0.987 | S. cerevisiae deletion strains, locus YMR125W, strain sto1, stronger effect = lower value 0.988 | S. cerevisiae deletion strains, locus YMR129W, stronger effect = lower value 0.983 | S. cerevisiae deletion strains, locus YMR205C, strain PFK2, stronger effect = lower value 1.01 | S. cerevisiae deletion strains, locus YMR223W, strain ubp8, stronger effect = lower value 0.988 | S. cerevisiae deletion strains, locus YMR231W, strain pep5, stronger effect = lower value 0.991 | S. cerevisiae deletion strains, locus YMR263W, strain SAP30, stronger effect = lower value 1.01 | S. cerevisiae deletion strains, locus YMR307W, strain GAS1, stronger effect = lower value 0.847 | S. cerevisiae deletion strains, locus YNL067W, strain RPL9B, stronger effect = lower value 1.04 | S. cerevisiae deletion strains, locus YNL071W, strain lat1, stronger effect = lower value 0.992 | S. cerevisiae deletion strains, locus YNL128W, strain TEP1, stronger effect = lower value 1 | S. cerevisiae deletion strains, locus YNL153C, strain GIM3, stronger effect = lower value 1.04 | S. cerevisiae deletion strains, locus YNL183C, strain NPR1, stronger effect = lower value 0.958 | S. cerevisiae deletion strains, locus YNL209W, strain ssb2, stronger effect = lower value 0.984 | S. cerevisiae deletion strains, locus YNL233W, strain BNI4, stronger effect = lower value 1.06 | S. cerevisiae deletion strains, locus YNL248C, strain rpa49, stronger effect = lower value 1.05 | S. cerevisiae deletion strains, locus YNL250W, strain rad50, stronger effect = lower value 1 | S. cerevisiae deletion strains, locus YNL271C, strain bni1, stronger effect = lower value 0.99 | S. cerevisiae deletion strains, locus YNL298W, strain CLA4, stronger effect = lower value 0.995 | S. cerevisiae deletion strains, locus YNL307C, strain MCK1, stronger effect = lower value 1 | S. cerevisiae deletion strains, locus YNL322C, strain KRE1 (second series), stronger effect = lower value 0.991 | S. cerevisiae deletion strains, locus YNL322C, strain KRE1, stronger effect = lower value 1 | S. cerevisiae deletion strains, locus YNR049C, strain mso1, stronger effect = lower value 0.98 | S. cerevisiae deletion strains, locus YNR052C, strain pop2, stronger effect = lower value 0.999 | S. cerevisiae deletion strains, locus YOL006C, strain TOP1, stronger effect = lower value 1.11 | S. cerevisiae deletion strains, locus YOL012C, strain htz1 0.916 | S. cerevisiae deletion strains, locus YOL147C, strain pex11, stronger effect = lower value 0.993 | S. cerevisiae deletion strains, locus YOR001W, strain rrp6, stronger effect = lower value 0.967 | S. cerevisiae deletion strains, locus YOR061W, strain CKA2, stronger effect = lower value 0.968 | S. cerevisiae deletion strains, locus YOR069W, strain VPS5, stronger effect = lower value 0.993 | S. cerevisiae deletion strains, locus YOR070C, strain gyp1, stronger effect = lower value 0.977 | S. cerevisiae deletion strains, locus YOR080W, strain dia2, stronger effect = lower value 0.982 | S. cerevisiae deletion strains, locus YOR083W, strain WHI5, stronger effect = lower value 1.02 | S. cerevisiae deletion strains, locus YOR106W, strain vam3, stronger effect = lower value 1 | S. cerevisiae deletion strains, locus YOR136W, strain idh2, stronger effect = lower value 1 | S. cerevisiae deletion strains, locus YOR144C, strain elg1, stronger effect = lower value 0.988 | S. cerevisiae deletion strains, locus YOR184W, strain ser1, stronger effect = lower value 0.991 | S. cerevisiae deletion strains, locus YOR231W, strain MKK1, stronger effect = lower value 1.01 | S. cerevisiae deletion strains, locus YOR265W, strain rbl2, stronger effect = lower value 0.978 | S. cerevisiae deletion strains, locus YOR270C, strain vph1, stronger effect = lower value 0.952 | S. cerevisiae deletion strains, locus YOR290C, strain snf2, stronger effect = lower value 1.03 | S. cerevisiae deletion strains, locus YOR316C, strain cot1, stronger effect = lower value 0.992 | S. cerevisiae deletion strains, locus YPL051W, strain arl3, stronger effect = lower value 1.02 | S. cerevisiae deletion strains, locus YPL055C, strain LGE1, stronger effect = lower value 0.985 | S. cerevisiae deletion strains, locus YPL078C, strain atp4, stronger effect = lower value 1.03 | S. cerevisiae deletion strains, locus YPL106C, strain sse1, stronger effect = lower value 0.964 | S. cerevisiae deletion strains, locus YPL240C, strain hsp82, stronger effect = lower value 0.988 | S. cerevisiae deletion strains, locus YPL241C, strain CIN2, stronger effect = lower value 0.992 | S. cerevisiae deletion strains, locus YPL256C, strain CLN2, stronger effect = lower value 0.985 | S. cerevisiae deletion strains, locus YPR119W, strain clb2, stronger effect = lower value 0.99 | S. cerevisiae deletion strains, locus YPR141C, strain kar3, stronger effect = lower value 0.978 | S. cerevisiae deletion strains, locus YPR163C, strain tif3, stronger effect = lower value 0.98 | S. cerevisiae deletion strains, locus YPR167C, strain met16, stronger effect = lower value 0.99 | S. cerevisiae deletion strains, strain wtn01, stronger effect = lower value 0.998 | S. cerevisiae strains, strain wild type, stronger effect = lower value 0.988
